Screening data as filed in PubChem BioAssay.
This is a sample that favours compounds with a hit; in the whole collection about 8.1% have one here.
Hedgehog inh: Sonic Hedgehog pathway inhibition. Shh-LIGHT2 Gli-luciferase reporter, 30 h. inhibition, % (no concentration beside the values). 22,000 compounds, 2.1% hits. AID 2313;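 active = mean inhibition across valid replicates above about 65%, limit read from the data; inconclusive = mean under the limit, yet half or more replicates past it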;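 note: pathway switched on by Shh-conditioned medium diluted 1 in 25 in low serum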
NOMO-1 viab: STK33 inhibitor candidate reducing NOMO-1 cell viability. NOMO-1 AML viability, CellTiter-Glo luminescence, 72 h. inhibition, % (test concentration not listed). 37,000 compounds, 7.5% hits; in the data active = inhibition above about 80%; inconclusive = no clear call, values can overlap the other calls
MITF inhib: MITF inhibition; AID 2240; 37,000 compounds, 0.28% hits; inhibition, % (concentration not given with the values); TRPM1 promoter luciferase, luminescence, 24 h; in the data active = inhibition above about 85%; inconclusive = no clear call, values can overlap the other calls; inactive = below about 68%;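 note: human melanocyte line stably carrying TRPM1 promoter luciferase reporter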
PD-1 reverse act: activators reversing PD-1 mediated T-cell inhibition. primary human CD4 T cells, PD-L1 beads, CellTiter-Glo 96 h. activation, % (no concentration beside the values). 29,000 tested, under 10 active. AID 2316; call rule not given here;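 note: 0% = median vehicle wells and 100% = positive control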
The depositor's hits bear a star; ? = inconclusive; · = not tested or not shown.

SMILES	Hedgehog inh	NOMO-1 viab	MITF inhib	PD-1 reverse act
C[C@@H]1CN([C@@H](C)CO)C(=O)c2cccc(NC(=O)CCCCCC(=O)Nc3ccccc3N)c2O[C@@H]1CN(C)Cc1ccc(C(F)(F)F)cc1	·	118.8*	33.3	1.6
C[C@H]1CN([C@@H](C)CO)C(=O)Cc2cc(NC(=O)Nc3ccccc3)ccc2O[C@H]1CN(C)Cc1ccccc1	25.7	65.1	-13.7	·
C[C@@H]1CN([C@@H](C)CO)C(=O)c2cc(NC(=O)Nc3ccc4c(c3)OCO4)ccc2O[C@H]1CN(C)Cc1ccccc1	-20.7	33.9	-2.0	·
C[C@H](CO)N1C[C@H](C)[C@@H](CN(C)Cc2ccccc2)Oc2ccc(NC(=O)Nc3ccc(C(F)(F)F)cc3)cc2C1=O	30.4	121.6*	-0.9	-3.6
C[C@H](CO)N1C[C@H](C)[C@@H](CN(C)Cc2ccc(C(=O)O)cc2)Oc2c(NC(=O)Nc3cccc4ccccc34)cccc2C1=O	-21.2	11.4	14.8	0.7
Cc1ccc(S(=O)(=O)Nc2ccc3c(c2)CC(=O)N([C@H](C)CO)C[C@@H](C)[C@H](CN(C)Cc2ccc(C(=O)Nc4ccccc4N)cc2)O3)cc1	·	36.5	-0.1	-0.5
C=C1C(=O)O[C@@H]2/C=C(\C)[C@H](OC(C)=O)C/C=C(/C)C[C@@H](OC(=O)/C(=C/CO)CO)C12 (stereo partly specified)	?	107.8*	-0.6	-8.1
O=C(O)COc1cccc(-c2nc3ccccc3s2)c1	·	26.5	104.7*	-0.1
COc1ccc(CN(C)C[C@@H]2Oc3ccc(NC(=O)CCCCCC(=O)Nc4ccccc4N)cc3CC(=O)N([C@H](C)CO)C[C@@H]2C)cc1	·	124.2*	10.7	-1.8
C[C@@H]1CN([C@H](C)CO)C(=O)Cc2cc(NC(=O)Nc3ccc(C(F)(F)F)cc3)ccc2O[C@@H]1CN(C)Cc1ccc(Oc2ccccc2)cc1	54.3	115.1*	-1.0	-10.4
COc1ccc2c(c1)OCC(Cc1ccc(OC)c(O)c1)C2=O (stereo unspecified)	19.2	109.3*	13.2	·
COc1ccc([N+](=O)[O-])cc1NC(=O)COc1ccc(C(C)(C)C)cc1Br	·	14.2	88.9*	0.5
C[C@@H]1CN([C@H](C)CO)C(=O)Cc2cc(NC(=O)Nc3ccc(C(F)(F)F)cc3)ccc2O[C@@H]1CN(C)Cc1ccccc1	27.8	118.2*	24.4	-3.2
C[C@@H]1CN([C@H](C)CO)C(=O)c2cccc(NC(=O)CCCCCC(=O)Nc3ccccc3N)c2O[C@@H]1CN(C)Cc1ccc(C(F)(F)F)cc1	·	114.6*	16.2	1.1
C[C@H]1CN([C@@H](C)CO)C(=O)Cc2cc(NS(=O)(=O)c3ccc(Cl)cc3)ccc2O[C@H]1CN(C)Cc1ccc(C(=O)Nc2ccccc2N)cc1	·	139.4*	15.7	-0.2
O=C(CSc1nc2ccccc2nc1N1CCOCC1)N1CCC2(CC1)OCCO2	21.9	18.4	-7.2	1.4
C[C@H]1CN([C@@H](C)CO)C(=O)c2cc(NS(=O)(=O)c3ccc(F)cc3)ccc2O[C@H]1CN(C)Cc1ccc2c(c1)OCO2	22.7	93.4*	-1.6	-0.7
C[C@H](CO)N1C[C@H](C)[C@H](CN(C)S(=O)(=O)c2ccc(F)cc2)Oc2ccc(NC(=O)Nc3ccc4c(c3)OCO4)cc2CC1=O	-55.1	126.3*	28.3	0.1
C[C@@H]1CN([C@@H](C)CO)C(=O)c2cccc(NC(=O)c3nc4ccccc4s3)c2O[C@@H]1CN(C)Cc1ccccc1	41.8	104.3*	1.5	-4.8
COc1cc(C(=O)NC(C)C(=O)O)cc(OC)c1OC (stereo unspecified)	·	25.9	-8.7	·
C[C@H]1CN([C@@H](C)CO)C(=O)Cc2cc(NC(=O)Nc3ccc(C(F)(F)F)cc3)ccc2O[C@H]1CN(C)Cc1ccc(Oc2ccccc2)cc1	-23.6	25.5	-4.1	1.2
C[C@@H]1CN([C@H](C)CO)C(=O)c2cc(NC(=O)Nc3ccc4c(c3)OCO4)ccc2O[C@H]1CN(C)Cc1ccc(Oc2ccccc2)cc1	·	-2.3	-2.3	2.6
C[C@H](CO)N1C[C@H](C)[C@H](CN(C)Cc2ccccc2)Oc2ccc(NC(=O)Nc3cccc4ccccc34)cc2CC1=O	20.0	18.4	10.3	0.8
C[C@@H]1CN([C@@H](C)CO)C(=O)Cc2cc(NC(=O)Nc3cccc4ccccc34)ccc2O[C@@H]1CN(C)Cc1ccncc1	15.2	82.0*	-2.6	-5.0
Cc1ccc(OCC(=O)Nc2cccc(C(=O)O)c2C)cc1	·	18.4	-73.6	4.1
C[C@H](CO)N1C[C@H](C)[C@H](CN(C)Cc2ccc3c(c2)OCO3)Oc2c(NC(=O)Nc3cccc4ccccc34)cccc2C1=O	27.3	21.8	18.0	-1.5
C[C@H]1CN([C@@H](C)CO)C(=O)Cc2cc(NS(C)(=O)=O)ccc2O[C@@H]1CN(C)Cc1ccncc1	-14.2	-5.4	-10.6	1.4
C[C@@H]1CN([C@H](C)CO)C(=O)c2cccc(NC(=O)c3nc4ccccc4s3)c2O[C@H]1CN(C)CC1CCCCC1	36.4	116.1*	36.8	-3.6
